Peg3 promoter = reduces Peg3 promoter-driven luciferase expression in HeLa | HeLa PEG-Prom luciferase reporter, luminescence, overnight | inhibition, % at 20 µM | actives 1.7% (n = 360,000) | AID 588405;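 active = inhibition of at least 50% at 20 µM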
CHOP inh = inhibitors of CHOP induction in ER stress response | CHO-K1 CHOP-promoter luciferase, tunicamycin-induced, 15-18 h | inhibition, % at 10 µM | actives 3.8% (n = 220,000) | AID 2732;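 active = compounds that reduced the stress-induced luciferase reporter signal by more than about 70% of percent inhibition, limit read from the data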
TRPM1 prom inh = MITF TRPM1 promoter inhibition in SK-MEL-5 cells | SK-MEL-5 TRPM1 promoter luciferase, 24 h | actives 0.83% (n = 330,000) | inhibition, % at 12.5 µM;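 active = mean inhibition across replicates of 60% or more, whatever share of single replicates reaches that level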
CF NFkB inh = blocks PAF-induced NF-kB reporter in cystic fibrosis cells; KKLEB NF-kB-GFP reporter, GFP fluorescence overnight; inhibition, % at 5 µM; actives 0.86% (n = 360,000); AID 588850;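 active = at least 50% inhibition at 5 µM, scaled per plate between neutral and stimulator controls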;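 also: PAF is a Pseudomonas aeruginosa culture filtrate used as stimulus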
HIF-2a inh = inhibitors of HIF-2a; 786-0 RCC cells HIF-2a reporter, luciferase luminescence, overnight; inhibition, % at 18.8 µM; actives 0.72% (n = 360,000); AID 624352;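 active = inhibition of the luminescence signal of 40% or more relative to plate controls, in a single-dose primary screen at 18.75 µM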
KKLEB tox = reduces viability of KKLEB cystic fibrosis airway cells. KKLEB CF airway cells viability, ATPlite luminescence, overnight; active compounds read low; cells stimulated with P. aeruginosa culture filtrate. activity change (cytotoxicity), % at 5 µM. actives 0.36% (n = 360,000);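 active = corrected activity change at or below -50% at 5 µM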
Numbers stand for hits; ! = not confirmed by another sample. Most compounds without a hit are left out; they make up all but 4.3% or so of the library.

`CCCSc1nsc(NC(=O)C(c2ccccc2)c2ccccc2)n1` gave Peg3 promoter inactive, CHOP inh 93, TRPM1 prom inh inactive, CF NFkB inh inactive, HIF-2a inh inactive and KKLEB tox inactive.
COCCN(C(=O)Cc1cccs1)C(C(=O)NCc1ccc(OC)cc1)c1ccc(C(C)C)cc1 (stereo unspecified) was read as Peg3 promoter inactive, CHOP inh 94, TRPM1 prom inh inactive, CF NFkB inh inactive, HIF-2a inh inactive and KKLEB tox inactive.
For CC(C)CN1CCC(C(=O)NC(c2ccc(F)cc2)c2ccc3ccccc3n2)CC1 (stereo unspecified) the results were Peg3 promoter inactive, CF NFkB inh inactive, HIF-2a inh inactive and KKLEB tox inactive.
COc1ccc(Cl)cc1NC(=O)C(C)N1CCN(C/C=C/c2ccccc2)CC1 (stereo unspecified) was read as Peg3 promoter inactive, CHOP inh 73.5, TRPM1 prom inh inactive, CF NFkB inh inactive, HIF-2a inh inactive and KKLEB tox inactive.
For Cc1cc(C)nc(NC(=O)/C=C/c2ccccc2Cl)c1 the results were Peg3 promoter inactive, CHOP inh inactive, TRPM1 prom inh inactive, CF NFkB inh inactive, HIF-2a inh inactive and KKLEB tox inactive.
`Cc1nc(N2CCCCC2)c(C#N)c(C)c1[N+](=O)[O-]` gave Peg3 promoter inactive, CHOP inh 74, TRPM1 prom inh inactive, CF NFkB inh inactive, HIF-2a inh inactive and KKLEB tox inactive.
For COc1ccc(CCNC(=O)c2ccc3nc(N4CCCCC4)sc3c2)cc1OC the results were Peg3 promoter inactive, CF NFkB inh inactive, HIF-2a inh inactive and KKLEB tox inactive.
`N#Cc1c(N2CCN(C(=O)c3ccccc3)CC2)nc(-c2ccccc2)c2c1CCCC2` gave Peg3 promoter inactive, CHOP inh 72, TRPM1 prom inh inactive, CF NFkB inh inactive, HIF-2a inh inactive and KKLEB tox inactive.
`CC(C)c1ccccc1NC(=O)COC(=O)CCN1C(=O)/C(=C\C=C\c2ccccc2)SC1=S` gave Peg3 promoter inactive, CHOP inh 75.5, TRPM1 prom inh 62.9, CF NFkB inh inactive, HIF-2a inh 81.6 and KKLEB tox inactive.
Screening Oc1ccc(N2CCN(Cc3cc4c(cc3Br)OCCO4)CC2)cc1 returned Peg3 promoter inactive, CF NFkB inh inactive, HIF-2a inh inactive and KKLEB tox inactive.
Cc1nn(CC(C)C)c(Cl)c1C(=O)N(C)CC(=O)Nc1ccc(Cl)cc1 was read as Peg3 promoter inactive, CF NFkB inh inactive, HIF-2a inh inactive and KKLEB tox inactive.
Cc1ccc(-c2csc3ncn(C(C)C(=O)O)c(=O)c23)cc1 (stereo unspecified) was read as Peg3 promoter inactive, TRPM1 prom inh inactive, CF NFkB inh inactive, HIF-2a inh inactive and KKLEB tox inactive.
`OCCN1CCN(CCCN2c3ccccc3Sc3ccc(Cl)cc32)CC1` gave Peg3 promoter inactive, CHOP inh inactive, TRPM1 prom inh inactive, CF NFkB inh inactive, HIF-2a inh inactive and KKLEB tox inactive.
For C=CCNC(=O)C1CC2Cn3c(nc4cc(Cl)c(Cl)cc43)C2N1C (stereo unspecified) the results were Peg3 promoter inactive, TRPM1 prom inh inactive, CF NFkB inh inactive, HIF-2a inh inactive and KKLEB tox inactive.
Screening N=c1c2c(-c3ccccc3)c(-c3ccccc3)n(Cc3ccco3)c2ncn1CCO returned Peg3 promoter 93, CHOP inh inactive, TRPM1 prom inh inactive, CF NFkB inh inactive, HIF-2a inh inactive and KKLEB tox inactive.
For Cc1c(-c2ccccc2)oc2c(C(=O)N3CCN(c4ccccc4F)CC3)cccc2c1=O the results were Peg3 promoter inactive, CHOP inh 71, TRPM1 prom inh inactive, CF NFkB inh inactive, HIF-2a inh inactive and KKLEB tox inactive.
O=C1c2ccccc2-n2c1nc1ccccc1c2=O was read as Peg3 promoter inactive, CHOP inh inactive, CF NFkB inh inactive, HIF-2a inh inactive and KKLEB tox inactive.
CCOc1ccc(S(=O)(=O)N(CC(=O)N/N=C/c2cccs2)c2ccc(C)cc2)cc1 was read as Peg3 promoter inactive, CHOP inh 76, TRPM1 prom inh inactive, CF NFkB inh inactive, HIF-2a inh inactive and KKLEB tox inactive.
For COc1ccc(C(=O)Nc2nnc(-c3cccs3)s2)cc1 the results were Peg3 promoter inactive, CHOP inh 70, TRPM1 prom inh inactive, CF NFkB inh inactive, HIF-2a inh inactive and KKLEB tox inactive.
CC1(C)Oc2ccc3ccc(=O)oc3c2C[C@H]1O was read as Peg3 promoter inactive, CHOP inh inactive, TRPM1 prom inh inactive, CF NFkB inh inactive, HIF-2a inh inactive and KKLEB tox inactive.
For COc1ccc(C(=O)/C(C#N)=N/Nc2cccc([N+](=O)[O-])c2)cc1 the results were Peg3 promoter inactive, CHOP inh inactive, TRPM1 prom inh inactive, CF NFkB inh 54, HIF-2a inh inactive and KKLEB tox inactive.
`Cc1ccc(C(=O)N/C(=C\c2cccc([N+](=O)[O-])c2)C(=O)NC(Cc2ccccc2)C(=O)O)cc1` (stereo unspecified) gave Peg3 promoter inactive, TRPM1 prom inh inactive, CF NFkB inh inactive, HIF-2a inh inactive and KKLEB tox inactive.
`CN(C)CCCN(C(=O)c1ccc(S(=O)(=O)N2CCc3ccccc3C2)cc1)c1nc2c(F)cccc2s1` gave Peg3 promoter inactive, TRPM1 prom inh inactive, CF NFkB inh inactive, HIF-2a inh inactive and KKLEB tox inactive.
For COc1ccc(CCNCCC(c2ccccc2)c2ccccc2)cc1OC the results were Peg3 promoter inactive, CF NFkB inh inactive, HIF-2a inh inactive and KKLEB tox inactive.
`CCC1CCCCN1Cc1nc2c(c(=O)n(C)c(=O)n2C)n1Cc1ccccc1` (stereo unspecified) gave Peg3 promoter inactive, CHOP inh 82.9, TRPM1 prom inh inactive, CF NFkB inh inactive, HIF-2a inh inactive and KKLEB tox inactive.
Screening O=C(COC(=O)c1ccccc1Nc1ccccc1)Nc1ccccc1 returned Peg3 promoter inactive, CHOP inh 78.0, TRPM1 prom inh inactive, CF NFkB inh inactive, HIF-2a inh inactive and KKLEB tox inactive.
For CN(C)c1ccc(N/C=C/C(=O)c2ccccc2)cc1 the results were Peg3 promoter inactive, CHOP inh 81, TRPM1 prom inh inactive, CF NFkB inh inactive, HIF-2a inh inactive and KKLEB tox inactive.
For COc1ccc(OC(=O)N2C/C(=C/c3ccccc3)C(=O)/C(=C\c3ccccc3)C2)cc1 the results were Peg3 promoter 105, TRPM1 prom inh 86, CF NFkB inh 64, HIF-2a inh 59 and KKLEB tox inactive.
`O=C(CN1CCc2cc3c(cc2C1)OCCCO3)Nc1c(F)cccc1F` gave Peg3 promoter inactive, TRPM1 prom inh inactive, CF NFkB inh inactive, HIF-2a inh inactive and KKLEB tox inactive.
Screening Cc1ccc(NC(=O)c2nc[nH]c2C(=O)NCCCCCCNC(=O)c2[nH]cnc2C(=O)Nc2ccc(C)cc2)cc1 returned Peg3 promoter inactive, TRPM1 prom inh inactive, CF NFkB inh inactive, HIF-2a inh inactive and KKLEB tox inactive.
O=CNc1cc(-c2ccc(C(=O)NC3CC3)cc2)cn2c(-c3ccc(F)c(Cl)c3)cnc12 was read as Peg3 promoter inactive, CF NFkB inh inactive, HIF-2a inh inactive and KKLEB tox inactive.
